# Screens: PubChem, National Center for Advancing Translational Sciences (NCATS)
# Only some compounds are listed: those with a hit (about 11% of all), similar ones and a draw of the others.
# PNC inhibitor – perinucleolar compartment assembly inhibition; PC3M PTB-GFP, PNC prevalence imaging, 16 h; hits give low values; activity change (PNC), negative = inhibition, % at 10 µM; hit rate 3.1% among 140,000; AID 2417;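 active means readout at or below -70, meaning at least 70% loss of cells showing the perinucleolar compartment, a nuclear body marking cancer cells; inconclusive means readout between -30 and a set limit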;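 further: plate controls were DMSO wells for no effect and camptothecin positive control wells for full effect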
#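 Read-out is percentage of cells bearing a perinucleolar compartment, from automated 20x imaging of fixed, Hoechst-stained PC3M PTB-GFP cells. Cells were seeded 4 h, then exposed 16 h to compound (23 nl of library stock) in duplicate plates.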
# HPGD inh – inhibitors of human 15-hydroxyprostaglandin dehydrogenase (HPGD); Potency, µM, for the others: top-dose activity change, negative = inhibition, usual class: inhibitors; purified HPGD, NADH fluorescence kinetic, PGE2 substrate; hit rate 4.3% among 150,000; further: potency means the concentration at half of the fitted maximal effect
# Target sequence (P15428 whole entry, looked up): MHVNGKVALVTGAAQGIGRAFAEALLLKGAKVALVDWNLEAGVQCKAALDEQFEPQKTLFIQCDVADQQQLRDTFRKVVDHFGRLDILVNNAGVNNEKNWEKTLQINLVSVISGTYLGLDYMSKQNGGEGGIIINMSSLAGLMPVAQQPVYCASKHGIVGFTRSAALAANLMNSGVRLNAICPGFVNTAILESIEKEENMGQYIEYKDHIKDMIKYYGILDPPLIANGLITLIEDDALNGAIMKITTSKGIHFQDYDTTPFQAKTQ
#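 NADH formation kinetics: reaction with 30 uM PGE2 and 1 mM NAD+ (final), 20 nM enzyme, Tris-HCl pH 8 with Tween 20, after 15 min compound preincubation at room temperature. Fluorescence change, last versus first of five reads.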
# JMJD2E inh – JMJD2E (human) inhibition; B2RXH2; JMJD2E catalytic domain, FDH-coupled NADH fluorescence (FDH is formaldehyde dehydrogenase); Potency, µM (top dose mostly 57.1 µM), without a hit: at the highest dose activity change, negative = inhibition, usual class: inhibitors; hit rate 1.6% among 230,000;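 further: potency means the concentration at half of the fitted maximal effect; 0% = wells with enzyme and -100% = buffer wells without enzyme; nearly all actives have a fitted effect of over 50% in size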
# Target sequence (B2RXH2 1-337 limits assumed): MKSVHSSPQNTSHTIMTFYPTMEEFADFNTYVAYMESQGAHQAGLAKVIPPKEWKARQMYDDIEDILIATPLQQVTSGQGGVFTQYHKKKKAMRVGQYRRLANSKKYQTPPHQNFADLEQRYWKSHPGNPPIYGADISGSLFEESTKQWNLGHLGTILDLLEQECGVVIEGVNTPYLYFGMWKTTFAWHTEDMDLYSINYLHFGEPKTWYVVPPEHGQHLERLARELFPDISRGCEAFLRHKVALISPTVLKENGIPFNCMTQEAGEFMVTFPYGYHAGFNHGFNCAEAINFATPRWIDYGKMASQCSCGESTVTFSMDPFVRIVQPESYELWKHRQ
# ALDH1A1 block – blocks purified human ALDH1A1 activity; P00352; Purified ALDH1A1, NADH fluorescence, propionaldehyde substrate; Potency, µM (titrated, usually from 75.3 µM), without a hit: top-dose activity, negative = inhibition, usual class: inhibitors; hit rate 7.3% among 220,000;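 further: potency means the concentration at half of the fitted maximal effect; plate controls were no enzyme wells and a reference inhibitor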
# Active calls of the source: *; u = inconclusive; x = no result shown; [ ] = remark or other dose. Unless noted, the call rests on the fitted dose curve; in most records, active means well fitted inhibition curve with a large enough effect (not every such curve was filed as active); inconclusive means small, poorly fitted or top-dose-only effect, or another doubt; inactive means no such curve, though single readings can be large or run the other way. Unless noted, on the % scale 0 is the no-effect control and ±100 the full control effect.
SMILES,PNC inhibitor,HPGD inh,JMJD2E inh,ALDH1A1 block
CC1=NN(C(=O)Cc2ccc([N+](=O)[O-])cc2)C(O)(c2ccccc2)C1 (centres undefined),33,-4%,-18%,-11%
CCN1/C(=C2\C(=O)N(C)C(=S)N2C)C=Cc2cc(C)ccc21,47,-8%,u,u
CCOC(=O)c1cc(C#N)c(SCC(=O)c2cc(C#N)c(SC)nc2C)[nH]c1=O,25,1.4µM*,-28%,1.3µM*
O=C(NNC(=O)c1cc2cc(OC(F)(F)F)ccc2[nH]1)c1cccc(C(F)(F)F)c1,x,x,-4%,x
CCCCn1c(SCn2nnc3ccccc3c2=O)nc2cc(C(=O)OC)ccc2c1=O,40,-5%,11%,-2%
O=C(c1ccc(Cl)cc1)N1CCC(O)(CSc2ccc(Cl)cc2)CC1,-9,-11%,0%,16µM*
CC12C=CC(=O)C=C1[C@@H](F)CC1C2C(O)CC2(C)C1CC[C@]2(O)C(=O)CO (some centres undefined),x,-8%,x,1%
O=C(NNc1c(Cl)cc(Cl)cc1Cl)C1CCC1,32,32µM*,0%,16%
Cc1ccccc1CNc1ccc(C(CC(N)=O)NC(=O)c2ccc(Br)cc2)cc1[N+](=O)[O-] (centres undefined),x,x,12%,x
CN1CCN(c2ccc(Cl)cc2NS(=O)(=O)c2ccccc2Cl)CC1,21,-9%,-1%,14µM*
CC(NC(=O)c1cccs1)c1ccc2c(c1)OCO2 (centres undefined),u,-20%,12%,9%
CCOc1ccc(C2NC(=O)C(C#N)=C(S)N2c2ccc(OC)cc2)cc1OC (centres undefined),20,-29%,u,20µM*
Cc1ccc2cc(C(c3nnnn3C3CCCC3)N(Cc3ccccc3)Cc3ccco3)c(=O)[nH]c2c1 (centres undefined),-30,u,u,u
O=C(CN1C(=O)NC2NC(=O)NC21)N/N=C/c1ccccc1F (centres undefined),x,x,3%,6%
CCOC(=O)c1sc2ncn(/N=C/N(C)C)c(=O)c2c1C,-86*,-12%,u,0%
Cc1cc(C(=O)C(C)Cl)c(C)n1Cc1ccco1 (centres undefined),x,x,-19%,7.1µM*
CN(C)Cc1ccccc1-c1nccc(NCc2cccs2)n1,x,2%,4%,8%
Cc1cccnc1N(C(=O)Nc1cccc(Cl)c1)C1=NCC(C)(C)S1,-27,-12%,-7%,15%
O=C(NCc1cccs1)c1ccc(Cl)s1,-3,16µM*,4%,10%
COC(=O)/C(C#N)=C1/SC=C(C)N1c1ccccc1,u,-17%,0%,11µM*
CN1CCN(C(=O)c2cnn3c2NC(c2ccccc2)CC3C(F)(F)F)CC1 (centres undefined),x,x,-5%,22%
Cc1ccc(N2C(=O)CC(NCC3CCCO3)C2=O)cc1 (centres undefined),x,x,-11%,20µM*
Cn1c(C(=O)NCCc2c[nH]c3ccccc23)cc2sccc21,-81*,-13%,-3%,-12%
COc1ccc(OC)c(S(=O)(=O)Nc2ccc(C)c(C)c2)c1,3,-5%,-2%,u
CCOC(=O)C1=C(N)Oc2ccc(Br)cc2C1C(C#N)C(=O)OCC (centres undefined),x,x,x,16µM*
SMILES,PNC inhibitor,HPGD inh,JMJD2E inh,ALDH1A1 block
COc1cccc(C(=O)Nc2ccc(C)cc2)c1,66,-16%,u,-8%
O=C1Oc2ccccc2C(=O)/C1=C/N1CCN(c2ccccc2F)CC1,x,x,2%,18µM*
Cc1ccc(NNC(=O)C(=O)N2CCCCC2)cc1,-90*,-2%,-2%,-3%
Cc1ccc(/C=N/n2c(-c3ccco3)n[nH]c2=S)cc1,x,x,-5%,x
CC1=C(C(=O)OCc2ccccc2)C(c2ccsc2)C(C#N)=C(N)O1 (centres undefined),u,-29%,-14%,u
COc1cc(CNc2ccc(O)cc2)cc(Br)c1OCc1ccccc1F,14,-11%,-4%,22µM*
CCOCCCNC(=O)C(c1ccc(OC)cc1)N(Cc1cccs1)C(=O)CNC(C)=O (centres undefined),x,x,-9%,-5%
CC(NC(=O)/C(C#N)=C/c1ccc(Cl)c([N+](=O)[O-])c1)c1ccccc1 (centres undefined),-100*,3%,3%,6%
COC(=O)CS(=O)(=O)c1nnc([C@H](Cc2ccccc2)NC(=O)OC(C)(C)C)o1,u,11µM*,-7%,8.9µM*
O=C(O)C1C2C=CC(O2)C1C(=O)Nc1ccc(S(=O)(=O)Nc2ccccc2)cc1 (centres undefined),-19,u,-2%,1.1µM*
COC(=O)CSc1nc2nc(C)cc(C)n2n1,-85*,-16%,-7%,-11%
Nc1c(-c2cccc([N+](=O)[O-])c2)nc2ccccn12,-21,-22%,0%,7.5µM*
CSc1cccc(NC(=S)N(CCC(C)C)C(C)c2ccncc2)c1 (centres undefined),x,x,-6%,x
CCN(CC)S(=O)(=O)c1ccc2c(c1)nc(SC(C)C(N)=O)n2-c1ccc(OC)cc1 (centres undefined),u,-26%,-6%,16µM*
O=C(c1cccnc1)N1CCC(Oc2ccc(C(=O)N3CCCC(O)C3)cc2)CC1 (centres undefined),x,x,-3%,-8%
CCCC(=O)Nc1cc(C(=O)O)ccc1S(=O)(=O)c1ccc(Cl)cc1,12,-5%,-7%,10%
O=C(CCN1C(=O)c2ccccc2C1=O)Nc1ccccn1,-88*,-6%,u,-14%
N/C(=N\NC(=O)c1ccccc1Cl)c1cc2ccccc2oc1=O,x,x,-4%,3%
Cc1occc1C(=O)Nc1ccc2c(c1)OCCO2,-9,16µM*,2%,13µM*
COc1ccc(OC)c(-c2nc3cc4ccccc4cc3nc2-c2ccccc2)c1,17,-8%,-2%,-9%
COc1ccc(CNC(=S)Nc2cc(OC)ccc2OC)cc1,42,-11%,-10%,u
CN(CC(=O)N1CCCC1)S(=O)(=O)c1ccc2ccccc2c1,x,x,-1%,u
COc1cccc(C(=O)Nc2ccc(C(=O)O)cc2)c1,19,x,-27%,-13%
N#C/C(=C/c1ccc(O)c(O)c1)C(=O)OC/C=C/c1ccccc1,x,x,x,4.5µM*
CC(C)(C)NC(=O)c1cccc(NC(=O)c2ccco2)c1,-100*,-10%,11%,6%
Cc1ccc(/C=C/C(=O)N2CCc3ccccc3C2)cc1,8,14µM*,-1%,0%
O=[N+]([O-])c1ccc(/C=N/N=C/c2ccc([N+](=O)[O-])o2)o1,x,x,14µM*,u
O=C(O)CNC(=O)c1nc(-c2ccccc2)n(-c2ccccc2)n1,u,-7%,2%,u
O=C(O)CC1CCCc2ccccc2C1O (centres undefined),x,-6%,6%,5%
C[C@@H]1CCC[C@H](C)N1Cc1nc(Cc2ccccc2Cl)no1,x,x,7%,8%
